Our source for the Potency and outcome values is PubChem BioAssay (NCATS).

Each structure is given as a SMILES string. Results filed as inconclusive are left out. Active and inactive are the calls of the source. The call rests on the fitted dose curve; in most records, active means well fitted curve in the direction sought with a large enough effect; inconclusive means small, poorly fitted or top-dose-only effect, or another doubt; inactive means no such curve, though single readings can be large; an effect the other way counts as inactive or inconclusive.

Assay [1] can be described thus: qHTS of pediatric cancer cell lines to identify multiple opportunities for drug repurposing: Primary screen for SK-N-SH cells (AID 1347098).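 Further: DMSO served as neutral control and bortezomib at 2.3 µM as positive control; nearly all actives have a fitted effect of over 65% in size.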 To be noted: SK-N-SH viability, CellTiter-Glo luminescence, 48 h; series mostly up to 57 µM. In short, it runs like this:
(§1)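 Cells (500-1,000/well) rested 5 h, then received compounds for 48 h; metabolically active cells were measured by CellTiter-Glo luminescence. Final concentrations spanned up to 46 µM (MIPE, 11-point) or 0.59 nM-46 µM (NPC, 8-point) in primary screens, 11-point in follow-ups.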
For orientation: qHTS replaces the single test concentration by a dilution series.

Assay [2] can be described thus: qHTS of pediatric cancer cell lines to identify multiple opportunities for drug repurposing: Primary screen for NB1643 cells (AID 1347099). Further: nearly all actives have a fitted effect of over 50% in size. The following applies: NB1643 neuroblastoma viability, CellTiter-Glo luminescence, 48 h; series mostly up to 46 µM. In short, it runs like this:
(§2)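 Following a 5-hour attachment period, cells at 500-1,000/well received compounds and were cultured for 48 hours. CellTiter-Glo was added and luminescence read to estimate viable, metabolically active cells.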

Assay [3] can be described thus: qHTS of pediatric cancer cell lines to identify multiple opportunities for drug repurposing: Primary screen for LAN-5 cells (AID 1347100). Further: potency means the concentration at half of the fitted maximal effect. To be noted: LAN-5 neuroblastoma viability, CellTiter-Glo luminescence, 48 h; series mostly up to 46 µM. In short, it runs like this: as §1
Assay [4] in a line: qHTS of pediatric cancer cell lines to identify multiple opportunities for drug repurposing: Primary screen for BT-12 cells (AID 1347101). Further: nearly all actives have a fitted effect of over 25% in size. To be noted: BT-12 viability, CellTiter-Glo luminescence, 48 h; series mostly up to 57.3 µM. In short, it runs like this: as §1
Assay [5] is described as follows: qHTS of pediatric cancer cell lines to identify multiple opportunities for drug repurposing: Primary screen for OHS-50 cells (AID 1347103). Further: nearly all actives have a fitted effect of over 40% in size. To be noted: OHS-50 osteosarcoma viability, CellTiter-Glo luminescence, 48 h; series mostly up to 57.3 µM. In short, it runs like this: as §1
Assay [6] in a line: qHTS of pediatric cancer cell lines to identify multiple opportunities for drug repurposing: Primary screen for RD cells (AID 1347104). Further: nearly all actives have a fitted effect of over 55% in size. The following applies: RD rhabdomyosarcoma viability, CellTiter-Glo luminescence, 48 h; series mostly up to 46 µM. In short, it runs like this: as §2
Assay [7] is described as follows: qHTS of pediatric cancer cell lines to identify multiple opportunities for drug repurposing: Primary screen for MG 63 (6-TG R) cells (AID 1347105). Further: nearly all actives have a fitted effect of over 50% in size. To be noted: MG 63 (6-TG R) viability, CellTiter-Glo, 48 h; series mostly up to 46 µM. In short, it runs like this:
as §2

The nature of assay [8]: qHTS of pediatric cancer cell lines to identify multiple opportunities for drug repurposing: Primary screen for control Hh wild type fibroblast cells (AID 1347106).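 Further: a drop in luminescence marks cytotoxicity and a rise apparent proliferation; nearly all actives have a fitted effect of over 55% in size.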 The following applies: Hh wild-type fibroblast viability, CellTiter-Glo luminescence, 48 h; series mostly up to 46 µM. In short, it runs like this: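 Cells (500-1,000/well) in growth media were settled 5 h at 37 degrees C, then given compounds for 48 h. Viability was read as CellTiter-Glo luminescence. Primary runs used MIPE at 11 points (0.78 nM-46 µM) and NPC at 8 points (0.59 nM-46 µM); follow-ups used 11 points.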

Assay [9] can be described thus: qHTS of pediatric cancer cell lines to identify multiple opportunities for drug repurposing: Primary screen for Rh30 cells (AID 1347107). Further: nearly all actives have a fitted effect of over 75% in size. The following applies: Rh30 rhabdomyosarcoma viability, CellTiter-Glo luminescence, 48 h; series mostly up to 46 µM. In short, it runs like this: as §1
Assay [10] in a line: qHTS of pediatric cancer cell lines to identify multiple opportunities for drug repurposing: Primary screen for Rh18 cells (AID 1347102). Further: nearly all actives have a fitted effect of over 65% in size. To be noted: Rh18 rhabdomyosarcoma viability, CellTiter-Glo luminescence, 48 h; series mostly up to 46 µM. In short, it runs like this: as §1

In the case of `CCC1(CC)C(=O)C=CNC1=O`, the Potency result in [1], in [2], in assay [3], in assay [4], in assay [5] and in assay [6] was “inactive” in each case. In addition, the Potency result in assay [7] is “inactive”. In addition, the call in [8] and in [9] was inactive.

For the molecule `CCCCC/C=C\C/C=C\C/C=C\C/C=C\CCCC(=O)NCC(=O)O`, the Potency result in assay [1], in assay [2], in [3], in assay [10], in assay [5] and in [6] was “inactive” in each case. For the same molecule, in assay [7], the Potency result is “inactive”. For the same molecule, the result in assay [8] and in assay [9] was inactive.

On to `O=c1[nH]c2ccccc2n1C1CCNCC1`, for which the Potency entry in assay [1], in assay [2], in assay [3], in assay [4], in assay [10] and in assay [5] was “inactive” in each case. Further, the Potency result in assay [6] and in assay [7] was “inactive” throughout. Besides, the call in assay [8] and in assay [9] was inactive.

Turning to `CCC(C)C(C)(COC(N)=O)COC(N)=O` (centres undefined), the Potency entry in assay [1], in assay [2], in assay [3], in [4], in assay [5] and in [6] was “inactive” in each case. Besides, the Potency result in assay [7] is “inactive”. The result in assay [8] and in assay [9] was inactive.

Take `COP(=S)(OC)Oc1ccc(S(=O)(=O)N(C)C)cc1`: the Potency entry in assay [1], in [2], in [3], in [4], in assay [5] and in [6] was “inactive” each time. Moreover, the Potency result in assay [7] is “inactive”. In addition, the molecule was called inactive in assay [8] and in assay [9].

In the case of `c1ccc(CN2CCNCC2)cc1`, the Potency entry in assay [1], in [2], in [3], in assay [4], in [10] and in assay [5] was “inactive” each time. Further, the Potency result in [6] and in [7] was “inactive” throughout. The molecule was called inactive in [8] and in assay [9].

For the molecule `COc1ccc2c(c1OC)C(=O)O[C@H]2[C@@H]1c2cc3c(cc2CCN1C)OCO3`, the Potency entry in assay [1], in assay [2], in assay [3], in [4], in assay [10] and in assay [5] was “inactive” in each case. Also, the Potency result in assay [6] and in assay [7] was “inactive” each time. In addition, the call in assay [8] and in assay [9] was inactive.

For the molecule `Nc1ccc([As](=O)(O)O)cc1`, the Potency result in assay [1], in [2], in [3], in assay [4], in assay [10] and in [5] was “inactive” throughout. Moreover, the Potency entry in assay [6] and in [7] was “inactive” throughout. The result in assay [8] and in [9] was inactive.

In the case of `NC(=O)CS(=O)C(c1ccccc1)c1ccccc1` (centres undefined), the Potency result in [1], in assay [2], in [3], in assay [4], in [5] and in assay [6] was “inactive” throughout. Further, the Potency entry in assay [7] is “inactive”. Besides, the outcome in assay [8] and in assay [9] was inactive.

Regarding `COP(=S)(OC)Oc1cc(Cl)c(Cl)cc1Cl`, the Potency result in [1], in assay [2], in [3], in assay [4], in assay [5] and in [6] was “inactive” throughout. In addition, the Potency entry in [7] is “inactive”. The molecule was called inactive in assay [8] and in [9].

For the molecule `C=CCN1C[C@H](C)N([C@H](c2ccc(C(=O)N(CC)CC)cc2)c2cccc(OC)c2)C[C@H]1C`, the Potency entry in assay [1], in [2], in assay [3], in [4], in assay [10] and in assay [5] was “inactive” in each case. The Potency result in assay [6] and in [7] was “inactive” each time. Further, the outcome in assay [8] and in assay [9] was inactive.

For the molecule `[N-]=[N+]=CC(=O)OC[C@H](N)C(=O)O`, the Potency result in [1], in [2], in [3], in [4], in assay [10] and in assay [5] was “inactive” in each case. The Potency entry in [6] and in [7] was “inactive” in each case. The molecule was classed as inactive in assay [8] and in assay [9].

For the molecule `COc1cc(CC(C)N)cc(OC)c1OC` (centres undefined), the Potency entry in assay [1], in [2], in assay [3], in [4], in assay [10] and in assay [5] was “inactive” in each case. For the same molecule, the Potency entry in assay [6] and in [7] was “inactive” each time. Moreover, the result in [8] and in [9] was inactive.

`CC(C)NC(C)C`: the Potency entry in assay [1], in assay [2], in assay [3], in [4], in [10] and in assay [5] was “inactive” in each case. For the same molecule, the Potency entry in assay [6] and in assay [7] was “inactive” throughout. Further, the result in [8] and in [9] was inactive.

As to `CC(=O)C1CCOC1=O` (centres undefined), the Potency entry in assay [1], in [2], in [3], in assay [4], in [5] and in assay [6] was “inactive” in each case. Moreover, the Potency entry in [7] was “inactive”. Besides, the call in [8] and in assay [9] was inactive.

As for `COc1cc(OC)c(OC)cc1C=O`, the Potency entry in assay [1], in [2], in assay [3], in [4], in [10] and in assay [5] was “inactive” throughout. In addition, the Potency result in assay [6] and in [7] was “inactive” each time. Also, the result in assay [8] and in assay [9] was inactive.

For `Nc1ccccc1C(=O)O`, the Potency entry in assay [1], in [2], in assay [3], in assay [4], in assay [5] and in [6] was “inactive” each time. Further, in assay [7], the Potency entry was “inactive”. Moreover, the molecule was classed as inactive in assay [8] and in [9].

Turning to `Nc1ccccc1`, the Potency result in assay [1], in [2], in [3], in assay [4], in [10] and in assay [5] was “inactive” each time. The Potency entry in [6] and in assay [7] was “inactive” in each case. Further, the outcome in assay [8] and in assay [9] was inactive.

For the molecule `CC[N+]1(CC)CCC(OC(=O)C(O)(c2ccccc2)c2ccccc2)C1` (centres undefined), the Potency entry in assay [1], in [2], in assay [3], in assay [4], in assay [10] and in assay [5] was “inactive” each time. For the same molecule, the Potency result in [6] and in [7] was “inactive” throughout. The molecule was classed as inactive in [8] and in assay [9].

On to `C#CC(O)(C=CCl)CC` (centres undefined), for which the Potency result in assay [1], in [2], in [3], in assay [4], in [10] and in assay [5] was “inactive” in each case. In addition, the Potency entry in assay [6] and in assay [7] was “inactive” in each case. The molecule was classed as inactive in [8] and in assay [9].

As to `O=C(O)CCCc1ccc(N(CCCl)CCCl)cc1`, the Potency entry in [1], in assay [2], in [4], in assay [10], in assay [6] and in assay [7] was “inactive” throughout. Further, the Potency in assay [3] is 9.44 µM (active). Besides, the outcome in assay [8] and in assay [9] was inactive.

Consider `NCCc1ccc(O)cc1`, for which the Potency result in [1], in [2], in assay [3], in [10], in [5] and in assay [6] was “inactive” in each case. Further, the Potency result in assay [7] was “inactive”. Further, the call in assay [8] and in assay [9] was inactive.

Take `C[C@]12CC[C@H]3[C@@H](CCC4=CC(=O)CC[C@@H]43)[C@@H]1CC[C@@H]2OC(=O)CCc1ccco1`: the Potency entry in assay [1], in assay [2], in [3], in assay [4], in [10] and in assay [6] was “inactive” throughout. The Potency entry in assay [7] was “inactive”. The call in assay [8] and in assay [9] was inactive.
